Assay outcomes as filed in PubChem BioAssay.
Shown are actives, neighbours in structure and some others; about 8.1% of the full set was active somewhere.
MCF10A rereplic: DNA re-replication induction in MCF 10a cells; MCF 10A DNA re-replication, Hoechst nuclear intensity, 48 h; Potency, µM (titrated, usually from 46.1 µM), hits mostly activators; hit rate 2.9% among 350,000; also: nearly all actives have a fitted effect of over 50% in size
ELG1 repair inh: ELG1-dependent DNA repair inhibition; hit rate 2.3% among 330,000; HEK293T ELG1-luciferase reporter, luminescence, 16 h; DNA damage induced by 5-fluorouridine; Potency, µM (titrated, usually from 46.1 µM), hits mostly inhibitors; also: nearly all actives have a fitted effect of over 55% in size
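Cells (2,000 per well) received 5-fluorouridine plus test compound or DMSO and were incubated 16 hr at 37 °C, 5% CO2. Luciferase activity was read by luminescence 30 min after ONE-Glo addition; signal suppression marked inhibition of damage-induced ELG1 function.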
SW480 rereplic: inducers of DNA re-replication in SW480 colon cancer cells. SW480 DNA re-replication, Hoechst DNA content imaging, 48 h. hit rate 1.8% among 340,000. Potency, µM (series often up to 46.1 µM), usual class: activators; also: nearly all actives have a fitted effect of over 55% in size
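Image-based read-out: total Hoechst fluorescence of nuclei (405 nm excitation, 500-530 nm emission), with hits raising the fraction of high-intensity nuclei. SW480 colon cells incubated 48 hr with compounds at 37 C.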
KB-3-1 cytotox: kills parental KB-3-1 adenocarcinoma cells; KB-3-1 viability, CellTiter-Glo ATP luminescence, 72 h; Potency, µM (series often up to 46.1 µM), usual class: cytotoxic; hit rate 1.4% among 400,000; also: nearly all actives have a fitted effect of over 60% in size
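72 h, 37 °C compound treatment of KB-3-1 parental cells; CellTiter-Glo added, 10 min, luminescence read. Data corrected against DMSO-only plates and normalized before curve fitting.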
KB-V1 cytotox: KB-V1 MDR subline cytotoxicity. Potency, µM (doses to about 46.1 µM), usual class: cytotoxic. KB-V1 MDR cells viability, CellTiter-Glo, 72 h. AID 1347076. hit rate 3.4% among 400,000; also: nearly all actives have a fitted effect of over 60% in size
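Potencies derive from concentration-effect curves fitted to normalized luminescence (CellTiter-Glo) of KB-V1 cells treated for 72 h at 37 degrees C in phenol-red-free DMEM containing 10% FBS.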
Each line names hits and unclear results; the compound was inactive in the other large screens. Calls follow the shape of the dose curve; as a rule, active = well fitted curve in the direction sought with a large enough effect; inconclusive = small, poorly fitted or top-dose-only effect, or another doubt; inactive = no such curve, though single readings can be large; an effect the other way counts as inactive or inconclusive.

FC(F)(F)c1cnc(C(c2ccccn2)c2ncn[nH]2)c(Cl)c1 (stereo unspecified)	MCF10A rereplic inconclusive, ELG1 repair inh 25.9µM, SW480 rereplic inconclusive, KB-V1 cytotox inconclusive
COCC1CCCCN1C(=O)c1cc(COc2ccc3ncccc3c2)on1 (stereo unspecified)	ELG1 repair inh inconclusive, KB-3-1 cytotox inconclusive, KB-V1 cytotox inconclusive
O=C(Nc1ccccc1)c1cc([N+](=O)[O-])ccc1NCc1cccnc1	ELG1 repair inh inconclusive, SW480 rereplic 1.3µM
Cc1cccc(-c2nnc(-c3cccc(NC(=O)Cc4cccs4)c3)o2)c1	MCF10A rereplic inconclusive, ELG1 repair inh inconclusive, SW480 rereplic inconclusive, KB-V1 cytotox 21µM
CCN(CC)c1ccc(C=Nc2ccc(OC)c(S(=O)(=O)N3CCOCC3)c2)c(O)c1	none
Cc1cccc(N2CCN(C(=O)c3c(-c4ccccc4)noc3C)CC2)c1C	MCF10A rereplic 3.66µM, ELG1 repair inh inconclusive, SW480 rereplic inconclusive, KB-3-1 cytotox inconclusive, KB-V1 cytotox 3.66µM
C=CCC[C@@H](Cc1ccc(F)cc1)C(=O)OC[C@H](Cc1c[nH]c2ccccc12)NC(=O)[C@@H](CC=C)CC(=O)N[C@@H](CO)Cc1ccccc1	MCF10A rereplic inconclusive, SW480 rereplic inconclusive, KB-V1 cytotox inconclusive
COc1ccc(C(NC(=O)C(C)C)c2c(O)ccc3ccccc23)cc1 (stereo unspecified)	MCF10A rereplic 18µM, SW480 rereplic inconclusive, KB-3-1 cytotox inconclusive
CN(Cc1cccc2cnccc12)C(=O)c1cc(COc2ccc(F)cc2Cl)on1	ELG1 repair inh 20.6µM, KB-3-1 cytotox inconclusive, KB-V1 cytotox inconclusive
O=C1C(NS(=O)(=O)c2cccs2)=C(N2CCN(Cc3ccccc3)CC2)C(=O)c2ccccc21	ELG1 repair inh 23µM, KB-V1 cytotox 23µM
Cc1cccc(C(=O)Nc2sc3c(c2C(=O)N2CCCCC2)CCC(C)C3)c1 (stereo unspecified)	KB-V1 cytotox inconclusive (no result: MCF10A rereplic, ELG1 repair inh, SW480 rereplic)
COc1ccc(-n2cc(-c3ccccc3)c3c(N4CCOCC4)ncnc32)cc1	ELG1 repair inh inconclusive, KB-V1 cytotox 16µM
COc1ccc(-n2nc([N+](=O)[O-])c(=NCc3cccnc3)n2O)cc1	ELG1 repair inh inconclusive, KB-V1 cytotox 21µM
CCCCC(=O)NC(c1ccccc1Cl)c1c(O)ccc2ccccc12 (stereo unspecified)	none
Cc1cccc(N2CCN(C(=O)c3ccc4nc(N5CCCCC5)sc4c3)CC2)c1C	ELG1 repair inh 23µM, KB-3-1 cytotox inconclusive, KB-V1 cytotox inconclusive
Cc1ccccc1C(=O)OCC(=O)NCc1ccco1	ELG1 repair inh inconclusive
Cc1ccc(N=Nc2c(N)[nH]n3c(=O)cc(C)nc23)cc1	MCF10A rereplic inconclusive, KB-3-1 cytotox 18µM, KB-V1 cytotox 23µM
C=CCCC(=O)N1C[C@H]2CON(C)[C@H]2C[C@H]1c1cccc(Oc2ccccc2)c1	none (no result: MCF10A rereplic, ELG1 repair inh, SW480 rereplic)
CCc1ccc(Nc2ncc3c(n2)CC(C)CC3=O)cc1 (stereo unspecified)	ELG1 repair inh inconclusive
Cc1ccccc1N1C(=O)C(Oc2ccc(Cl)cc2)C1CNC(C)(C)C (stereo unspecified)	SW480 rereplic inconclusive, KB-V1 cytotox 5.8µM
Cc1ccc(N(C(C)C(=O)Nc2cc(Cl)ccc2Oc2ccccc2)S(C)(=O)=O)cc1 (stereo unspecified)	SW480 rereplic 8.2µM, KB-V1 cytotox inconclusive
Cc1ccc(NC(=O)Cn2c(/C=C/c3ccccc3)nc3ccccc32)cc1C	MCF10A rereplic 16µM, SW480 rereplic inconclusive, KB-V1 cytotox inconclusive
Cc1ccc(OCCC(=O)N2CCN(c3ccc(O)cc3)CC2)cc1	MCF10A rereplic inconclusive, ELG1 repair inh 7.3µM, SW480 rereplic 7.31µM, KB-3-1 cytotox inconclusive
CC(=O)Nc1cc2nn(-c3ccccc3)nc2cc1Cl	MCF10A rereplic inconclusive, ELG1 repair inh inconclusive
O=C(COC(=O)/C=C/c1ccc(F)cc1)NCC1CCCO1 (stereo unspecified)	KB-V1 cytotox inconclusive
Cc1ccc(NC(=O)CSc2nnc(N)s2)c(C)c1	none (no result: MCF10A rereplic, ELG1 repair inh, SW480 rereplic)
Cc1cc(C)cc(NC(=O)c2ccc(Cn3nc(C)c(Cl)c3C)o2)c1	MCF10A rereplic inconclusive, ELG1 repair inh 21µM
Cc1ccc2oc(=O)c3cnn(CC(=O)N4CCN(c5cc(Cl)ccc5C)CC4)c3c2c1	none (no result: MCF10A rereplic, ELG1 repair inh, SW480 rereplic)
O=C(NC12CC3CC(CC(C3)C1)C2)c1ccc(Br)o1	MCF10A rereplic inconclusive
NNc1ccc(Cl)c(C(=O)O)c1	ELG1 repair inh inconclusive
CCOC(=O)c1c(NC(=O)COc2ccc(CC)cc2)sc2c1CCCC2	none (no result: MCF10A rereplic, ELG1 repair inh, SW480 rereplic)
COC(=O)CNc1nc(Cl)nc(NC2CCCCC2)n1	none
COc1cccc(NC(=O)c2cnc(SCC(=O)NCc3ccc4c(c3)OCO4)n(C)c2=O)c1	MCF10A rereplic inconclusive, ELG1 repair inh inconclusive, SW480 rereplic inconclusive
COc1cc(-c2nc(-c3ccccc3)c(-c3cc([N+](=O)[O-])ccc3C)[nH]2)cc(OC)c1OC	MCF10A rereplic inconclusive, ELG1 repair inh 7.3µM, KB-3-1 cytotox inconclusive
COC(=O)[C@]12CCCCC=C1N(Cc1ccccc1)C(=O)[C@H](CC(=O)NCCc1ccccc1OC)C2	KB-V1 cytotox inconclusive (no result: MCF10A rereplic, ELG1 repair inh, SW480 rereplic)
O=C(COc1ccc(Cl)cc1)N(Cc1ccccc1)c1nc(-c2ccccc2)cs1	ELG1 repair inh inconclusive
Cc1ccc2nc(N3CCC(C(=O)O)CC3)nc(-c3ccccc3)c2c1	MCF10A rereplic 20.6µM
COC(=O)c1c(NC(=O)CN(c2ccccc2)S(C)(=O)=O)sc2c1CCCC2	ELG1 repair inh inconclusive, KB-V1 cytotox 10µM
CCCn1nc(C(=O)N2CCc3ccccc32)c2ccccc2c1=O	ELG1 repair inh inconclusive
CCN(CC)c1nc(C#N)cc(-c2ccc(OC)cc2)n1	MCF10A rereplic 14.6µM, ELG1 repair inh inconclusive, SW480 rereplic 11.6µM, KB-3-1 cytotox 7.31µM, KB-V1 cytotox 5.8µM
CCc1ccc(NC(=O)CSc2nc(=O)n(CCCN(C)C)c3c2CCC3)cc1	KB-V1 cytotox inconclusive
Cc1nc2cc(NS(=O)(=O)c3ccc(Br)cc3)ccc2n1C	ELG1 repair inh 21µM
C=CCC[C@@H](Cc1ccc(F)cc1)C(=O)OC[C@@H](Cc1c[nH]c2ccccc12)NC(=O)[C@@H](CC=C)CC(=O)N[C@@H](CO)Cc1ccccc1	none
